What was measured:
[1] = qHTS profiling of the MIPE4 collection as inhibitors of Plasmodium falciparum (DD2) proliferation (AID 743345); conditions: P. falciparum Dd2 in erythrocytes, SYBR Green DNA, 72 h; at 28.5 µM (top of the series) unless noted
How it was run: (§1)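 Erythrocytes infected with P. falciparum (0.3% parasitemia, 2.5% hematocrit) incubated with compounds 72 h at 37 C, 5% CO2. Lysis with saponin/Triton buffer containing SYBR Green I, overnight at room temperature in the dark; DNA fluorescence (485/535 nm) normalised to 0.29 uM artemisinin and DMSO.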

[2] = qHTS profiling of the MIPE4 collection as inhibitors of Plasmodium falciparum (DD2) proliferation (Rep 2) (AID 743346); conditions: P. falciparum Dd2 in erythrocytes, SYBR Green DNA, 72 h; at 28.5 µM (top of the series)
How it was run: as §1

[3] = qHTS profiling of the MIPE4 collection as inhibitors of Plasmodium falciparum (3D7) proliferation (AID 743344);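 note: scaled between DMSO vehicle wells and 0.29 µM artemisinin as full inhibition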; conditions: P. falciparum 3D7 in erythrocytes, SYBR Green DNA fluorescence, 72 h; at 28.5 µM (top of the series)
How it was run: as §1

| Compound | parasite growth remaining, % of DMSO control (lower = more inhibition) [1] | parasite growth, % of control (lower = inhibition) [2] | parasite growth, % of DMSO control [3] |
| --- | --- | --- | --- |
| O=c1[nH]c2ccccc2n1C1CCN(Cc2ccc(-c3[nH]c4cc5ncnc5cc4nc3-c3ccccc3)cc2)CC1 | 6.7% | 14.2% | – |
| CC(C)[C@]12O[C@@H]1[C@@H]1O[C@]13[C@]1(O[C@H]1C[C@@H]1C4=C(CC[C@@]13C)C(=O)OC4)[C@H]2O | 77% | 49.4% | – |
| C[C@]12CC[C@@H]3[C@@H](CCC4=CC(=O)CC[C@@H]43)[C@@H]1CC[C@@H]2OC(=O)CCc1ccccc1 | 83% | 56.3% | – |
| Cn1cncc1[C@@](N)(c1ccc(Cl)cc1)c1ccc2c(c1)c(-c1cccc(Cl)c1)cc(=O)n2C | 33.3% | – | – |
| C[C@@H]1CC[C@@]2(OC1)O[C@H]1C[C@H]3[C@@H]4CC=C5C[C@@H](O[C@@H]6O[C@H](CO)[C@@H](O[C@@H]7O[C@@H](C)[C@H](O)[C@@H](O)[C@@H]7O)[C@H](O)[C@@H]6O[C@@H]6O[C@@H](C)[C@H](O)[C@@H](O)[C@@H]6O)CC[C@]5(C)[C@@H]4CC[C@]3(C)[C@@H]1[C@H]2C | 52.8% | 61.5% | – |
| CC(=Cc1csc(C)n1)[C@@H]1C[C@H]2O[C@]2(C)CCC[C@H](C)[C@@H](O)[C@@H](C)C(=O)C(C)(C)[C@@H](O)CC(=O)O1 | 15.7% | 35.2% | – |
| CC(=O)N(C)c1cccc(-c2ccnc3c(C(=O)c4cccs4)cnn23)c1 | 66.2% | 51.9% | – |
| CC(N[C@H]1C[C@H]1c1ccccc1)c1ccc2c(c1)OCCO2 (stereo partly drawn) | 74.9% | 64.1% | – |
| COc1ccc(N(C(=O)Oc2c(C)cccc2C)c2ccnc(Nc3ccc(N4CCN(C)CC4)cc3)n2)c(OC)c1 | 6.94% | 20.9% | – |
| CC1=C(O)C(=O)C=C2C1=CC=C1[C@@]2(C)CC[C@@]2(C)[C@@H]3C[C@](C)(C(=O)O)CC[C@]3(C)CC[C@]12C | 7.57% | 16.2% | 8.49% |
| C=C1C[C@H]2[C@H]3CCC(=O)[C@@]3(C)CC[C@@H]2[C@@]2(C)C=CC(=O)C=C12 | 90.6% | 50.5% | 51.5% |
| CC(C)N[C@@H]1CCn2c(=O)[nH]c3cccc(c32)[C@@H]1O | 104% | 118% | – |
| CC(C)(O)C=CC(=O)[C@](C)(O)[C@H]1[C@H](O)C[C@]2(C)[C@@H]3CC=C4[C@@H](C=C(O)C(=O)C4(C)C)[C@]3(C)C(=O)C[C@@]12C | 7.06% | 21.6% | – |
| C[C@@H]1[C@H](O)[C@@H](C)C=CC=CCCC=CC=CC=CC=C[C@H](O[C@H]2O[C@@H](C)[C@H](O)[C@@H](N)[C@@H]2O)CC2O[C@](O)(C[C@@H](O)[C@H](O)CC[C@@H](O)C[C@@H](O)C[C@@H](O)CC(=O)O[C@H]1C)C[C@H](O)[C@H]2C(=O)O | 103% | 97.5% | – |
| CN1CCN(c2ccc([N+](=O)[O-])c3no[n+]([O-])c23)CC1 | 95.3% | 86.4% | – |
| CCOC(=O)c1c(C(C#N)=CN)c2ccc(Cl)c(Cl)c2n1C | 97.1% | 149% | – |
| O=c1cccc2n1CC1CNC[C@H]2C1 | 90.9% | 53.7% | – |
| C[C@]12CCC(=O)C(O)=C1CC[C@@H]1[C@H]3CCC(=O)[C@@]3(C)CC[C@@H]12 | 94.3% | 71.5% | 77.1% |
| Clc1ccccc1C(c1ccccc1)(c1ccccc1)n1cccn1 | 34.8% | 11.6% | – |
| CCOP(=O)(OCC)C(C)NC(=O)N(CCCl)N=O (stereo not drawn) | 97.6% | 135% | – |
| O=[N+]([O-])c1ncc[nH]1 | 99.8% | 101% | – |
| COC1=CC(C)=C[C@@H](C)[C@@H](O)[C@@H](C)CC(C)=CC=C[C@H](OC)[C@H]([C@@H](C)[C@@H](O)[C@H](C)[C@@]2(O)C[C@@H](O)[C@H](C)[C@@H](C(C)C)O2)OC1=O | 6.47% | 13.8% | – |
| C#C[C@]1(O)C=C[C@@H]2[C@@H]3CCC4=CC(=O)CC[C@@H]4[C@H]3CC[C@@]21CC | 59.4% | 26.2% | – |
| COc1ccc2c(c1)CN(C)CC2c1ccc(Cl)c(Cl)c1 (stereo not drawn) | 40.2% | 15.9% | 12.3% |
| CC(=Cc1csc(C)n1)[C@@H]1C[C@H]2O[C@@H]2CCC[C@H](C)[C@@H](O)[C@@H](C)C(=O)C(C)(C)[C@@H](O)CC(=O)O1 | 16.1% | 36.4% | 14.6% |
| O=C1C=CC[C@@H]2[C@H]3CCCN4CCC[C@@H](CN12)[C@@H]34 | 99.7% | 86.7% | – |
| CC=C(C)C(=O)O[C@H]1C(C)=C2[C@@H]3OC(=O)[C@@](C)(O)[C@@]3(O)[C@@H](OC(=O)CCC)C[C@](C)(OC(C)=O)[C@@H]2[C@@H]1OC(=O)CCCCCCC | 8.2% | 16.2% | – |

— PubChem BioAssay (NCATS)
